# Source: PubChem BioAssay (National Center for Advancing Translational Sciences (NCATS))
# Rows were chosen to be rich in hits. Some 10% of all compounds tested hit in one or more screens of this group.
# CtBP-E1A inh = CtBP/E1A binding inhibition; 340,000 compounds, 0.49% hits; AlphaScreen GST-E1A/His-CtBP binding, 1536-well; active compounds read low; activity change, % (concentration not given with the values); in the data active means activity change below about -65%; inconclusive means mostly about -30% to -63%; further: on the % scale 0 is the no-effect control and ±100 the full control effect
#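 Steps: dispense buffer (Tris pH 8.0, NaCl 300 mM, TCEP 1 mM, BSA, Tween 20); add 5X protein mix (GST-E1A, His-CtBP, 125 nM each); pin 23 nL compound; 2 h at 37 °C, dark; add 5X beads (50 ug/mL); 1 h; read.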
# BAZ2B inh = inhibitors of human BAZ2B bromodomain; Q9UIF8; AlphaScreen BAZ2B-H3K14Ac peptide displacement; Potency, µM (doses to about 114 µM), without a hit: at the top dose activity change, negative = inhibition, most hits filed as inhibitors; 360,000 compounds, 4.4% hits; AID 504333; further: potency means the concentration at half of the fitted maximal effect; on the % scale 0 is the no-effect control and ±100 the full control effect; nearly all actives have a fitted effect of over 60% in size
#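 BAZ2B 50 nM plus b-H3(5-23)K14Ac 50 nM, PBS pH 7.4/0.01% Tween-20, 30 min RT; compound added (max 110 uM), 30 min RT; streptavidin donor/Ni-chelate acceptor beads 10 ug/mL final, 20 min dark; AlphaScreen read.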
# JMJD2A Tudor inh = blocks the human JMJD2A Tudor domain; O75164; AlphaScreen JMJD2A-Tudor / H3K4me3 peptide binding; Potency, µM (top dose mostly 114 µM), inactives show top-dose activity change, negative = inhibition, usual class: inhibitors; 390,000 compounds, 4.4% hits; AID 504339; further: potency means the concentration at half of the fitted maximal effect; on the % scale 0 is the no-effect control and ±100 the full control effect; nearly all actives have a fitted effect of over 50% in size
# Target sequence (O75164 whole entry, looked up, the tested form may be a part): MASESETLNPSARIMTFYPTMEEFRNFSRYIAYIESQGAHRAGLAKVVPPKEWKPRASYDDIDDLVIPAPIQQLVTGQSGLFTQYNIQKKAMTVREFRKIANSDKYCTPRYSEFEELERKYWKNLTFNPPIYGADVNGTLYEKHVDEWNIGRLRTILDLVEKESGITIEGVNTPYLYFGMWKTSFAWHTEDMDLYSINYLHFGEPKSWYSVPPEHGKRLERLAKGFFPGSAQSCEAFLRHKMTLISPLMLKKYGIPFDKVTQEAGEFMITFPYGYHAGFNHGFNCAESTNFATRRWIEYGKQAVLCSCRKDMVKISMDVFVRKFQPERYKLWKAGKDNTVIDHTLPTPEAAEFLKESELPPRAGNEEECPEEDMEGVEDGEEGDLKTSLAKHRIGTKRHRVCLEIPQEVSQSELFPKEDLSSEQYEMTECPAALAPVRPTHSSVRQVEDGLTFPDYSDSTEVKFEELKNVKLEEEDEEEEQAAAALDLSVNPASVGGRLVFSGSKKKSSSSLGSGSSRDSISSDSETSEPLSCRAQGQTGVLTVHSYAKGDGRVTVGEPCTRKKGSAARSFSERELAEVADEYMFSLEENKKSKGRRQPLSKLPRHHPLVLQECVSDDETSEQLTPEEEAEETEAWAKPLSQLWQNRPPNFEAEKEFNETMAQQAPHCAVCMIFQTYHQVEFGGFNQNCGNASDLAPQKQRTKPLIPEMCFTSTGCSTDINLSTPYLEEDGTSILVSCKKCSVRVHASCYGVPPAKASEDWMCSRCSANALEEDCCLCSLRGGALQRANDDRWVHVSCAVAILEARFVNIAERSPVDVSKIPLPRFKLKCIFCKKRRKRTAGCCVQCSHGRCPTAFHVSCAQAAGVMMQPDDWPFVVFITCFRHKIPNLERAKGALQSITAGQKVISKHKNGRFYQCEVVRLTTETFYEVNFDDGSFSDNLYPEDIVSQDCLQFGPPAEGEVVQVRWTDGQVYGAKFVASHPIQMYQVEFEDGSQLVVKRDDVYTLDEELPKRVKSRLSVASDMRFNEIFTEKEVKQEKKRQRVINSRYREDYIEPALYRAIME
# G9a block = G9a (human) methyltransferase inhibition. AID 504332. 350,000 compounds, 8.8% hits. Potency, µM (series often up to 102 µM), inactives show at the highest dose activity, negative = inhibition, usual class: inhibitors. G9a H3K9 monomethylation, AlphaScreen, 2 h. Q96KQ7; further: potency means the concentration at half of the fitted maximal effect; on the % scale 0 is the no-effect control and ±100 the full control effect; nearly all actives have a fitted effect of over 75% in size
#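 Using a bead-based AlphaScreen, monomethylated H3K9 product from 2 h room-temperature reactions (G9a 20 nM, peptide 500 nM, SAM 20 uM) was detected with 0.5 ug/mL rabbit anti-H3K9me1 antibody.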
# HP1b binding inh = blocks HP1-beta chromodomain binding to methylated histone tails; AlphaScreen HP1-beta / biotin-H3K9me3 peptide binding; Potency, µM (highest dose often 114 µM), for inactives: at the highest dose activity change, negative = inhibition, most hits filed as inhibitors; 390,000 compounds, 0.56% hits; further: potency means the concentration at half of the fitted maximal effect; nearly all actives have a fitted effect of over 70% in size
#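 Compound inhibition of the preformed complex between 50 nM HP1-beta and 50 nM biotinylated H3K9me3 peptide was read by AlphaScreen. Buffer was PBS pH 7.4 with 0.01% Tween-20. Incubations ran 30 min at room temperature, with 10 ug/mL donor/acceptor beads.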
# Six1-Eya2 inh = inhibitors of human Six1/Eya2 interaction | AlphaScreen GST-Six1/His-Eya2 binding, biochemical; active compounds read low | activity change, % (concentration not given with the values) | 360,000 compounds, 0.56% hits | AID 651725; in the data active means activity change below about -65%; inconclusive means mostly about -30% to -63%; further: on the % scale 0 is the no-effect control and ±100 the full control effect
#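 AlphaScreen luminescence read after one hour at 37 °C in darkness. Pin-transferred compounds met GST-Six1 and His-Eya2 protein (5X stock 250 nM/500 nM) plus glutathione donor and Ni-chelate acceptor beads (5X, 50 ug/mL).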
# Starred values were filed as active, the others as inactive; ? = inconclusive; nt = no result shown; ! = not confirmed by another sample; [ ] = remark or other dose. Unless noted, the call rests on the fitted dose curve; in most records, active means well fitted inhibition curve with a large enough effect; inconclusive means small, poorly fitted or top-dose-only effect; inactive means no such curve, though single readings can be large or run the other way.
SMILES,CtBP-E1A inh,BAZ2B inh,JMJD2A Tudor inh,G9a block,HP1b binding inh,Six1-Eya2 inh
Cc1ccc(C(=O)c2cn(CC(=O)Nc3ccc(C(C)C)cc3)c3nc(C)ccc3c2=O)cc1,nt,4%[57.1 µM],?,-7%[59 µM],-2%,nt
CCc1ccc(NC(=O)c2ccc(F)c(S(=O)(=O)N3CCC4(CC3)OCCO4)c2)cc1,nt,-1%,-13%,6%[59 µM],45%,nt
COc1ccc(CCN2CCC(CNC(=O)c3cnn(-c4ccc(C)cc4)c3C3CCN(C(=O)OC(C)(C)C)CC3)CC2)cc1,nt,?,?,-20%[59 µM],6%,nt
CCOP(=S)(OCC)Oc1cc(C)oc(=O)c1Cl,5,56µM*,20µM*,8.9µM*,-9%,-10
O=c1[nH]c(=S)[nH]c(O)c1/C=C1/C=c2ccccc2=N1,-4,?,?,nt,45%,-5
Cc1cc(/C=C2\C(=O)NC(=O)N(c3cccc(F)c3)C2=O)c(C)n1-c1cc(C(=O)O)cc(C(=O)O)c1,1,45µM*,79µM*,nt,-14%,?
CC1CCN(CC(=O)c2ccccc2Cl)CC1,0,-9%,?,?,12%,12
Oc1ccc2c3c1O[C@H]1[C@@H](O)CC[C@@]4(O)[C@@H](C2)N(CC2CCC2)CC[C@]314,2,-5%,-17%,-7%[59 µM],32%,3
FC(F)(F)c1ccccc1CNCCc1c[nH]c2ccccc12,nt,45µM*,18µM*,22%[2.33 µM],-13%,-25
CNC(C(=O)c1ccccc1)C(OC)c1ccccc1 (stereo not drawn),-2,-37%,14%,?,69%,4
S=C(Nc1ccc(Cl)cc1)N1CCOCC1,0,nt,-6%,nt,46%,2
CN(CCc1ccccc1)Cc1c[nH]c2ccccc12,nt,?,?,3.2µM*,-9%,-6
COc1ccccc1N1CCN(Cc2ccccc2Cl)CC1,7,35µM*,3.2µM*,14µM*,-45%,-1
O=C(N/N=C/c1c(O)n(CCc2ccccc2)c(=O)[nH]c1=O)c1ccccc1O,nt,-38%,?,71µM*,33%,?
CNC(C(=O)c1ccccc1)C(OC)c1cccc([N+](=O)[O-])c1 (stereo not drawn),-3,-4%,-12%,56µM*,40%,23
O=C(N/N=C/c1c(O)n(CCc2ccc(F)cc2)c(=O)[nH]c1=O)c1ccncc1,-1,50µM*,?,123%[59 µM],30%,?
COC(=O)[C@@]1(Cc2ccc(F)cc2)[C@H]2c3cc(C(=O)N(C)C)[nH]c3C[C@H]2CN1C(=O)c1ccccc1,-2,50µM*,-20%,?,10%,-7
CC1(C)CC(CCNCc2ccc3c(c2)OCO3)(Cc2ccccc2)CCO1 (stereo not drawn),2,-34%,-13%,-2%[12.7 µM],14%,-1
CC(C)N1C(=O)/C(=C/C=C/c2ccco2)C(=O)N(Cc2ccco2)C1=O,11,35µM*,14µM*,nt,28µM*,?
c1cnc(N2CCC3(CCNCC3)CC2)nc1,nt,nt,nt,-4%[12.7 µM],nt,nt
COc1cc2c(cc1O)C[C@H]1NCCc3cc4c(c-2c31)OCO4,-79*,22µM*,22µM*,?,-2%,-65*
S=C(c1ccc(Cl)cc1)N1CCOCC1,6,-2%,-21%,11µM*,-32%,3
COc1ccc(N2C(=O)NC(=O)/C(=C\c3ccc([N+](=O)[O-])s3)C2=O)cc1,-21,32µM*,22µM*,7.9µM*,22µM*,?
CCN(CC)CCSc1nc2ccccc2c(=O)n1-c1ccc(Cl)cc1,nt,-23%,-20%,2%[59 µM],-3%,nt
O=C(N/N=C/c1c(O)n(CCc2ccc(F)cc2)c(=O)[nH]c1=O)c1ccccc1,-5,-25%,?,-38%,53%,-9
SMILES,CtBP-E1A inh,BAZ2B inh,JMJD2A Tudor inh,G9a block,HP1b binding inh,Six1-Eya2 inh
COc1ccc(-c2nc(CN3C(=O)CN=C(c4ccccc4)c4ccccc43)c(C)o2)cc1OC,nt,?,-21%,-32%[59 µM],29%,nt
CC(=O)NCCc1c[nH]c2ccccc12,8,?,-5%,2%[59 µM],25%,4
CC(C)(C)C(=O)OC1=CN(Cc2ccccc2)S(=O)(=O)c2ccccc21,nt,5%,14%,23%[59 µM],71%,nt
COc1ccccc1N1CCN(Cc2ccc(Br)cc2)CC1,nt,?,-33%,?,21%,-1
CN[C@@H]1C[C@@]2(C)O[C@@H]([C@@H]1OC)n1c3ccccc3c3c4c(c5c6ccccc6n2c5c31)C(=O)NC4,nt,nt,nt,-5%[59 µM],nt,nt
C[C@@H]1CC2(CCCC[N+]2(C)C)C[C@H]1C,-12,-17%,?,11µM*,-2%,-2
O=C1c2ccccc2C(=O)c2ccccc21,nt,nt,nt,0%[59 µM],nt,nt
Cc1cccc2c1=NC(=O)/C(=C/c1c(O)[nH]c(=O)[nH]c1=O)C=2,2,?,-21%,10µM*,9%,9
COc1ccccc1NS(=O)(=O)c1cc(NC(=O)c2ccc(Cl)nc2)ccc1N1CCCC1,23,nt,56µM*,nt,?,-18
CC1OC(C)OC(C)O1 (stereo not drawn),nt,nt,nt,0%[12.7 µM],nt,nt
COc1ccccc1N1CCN(Cc2cccc(OC)c2O)CC1,2,50µM*,?,45µM*,15%,-3
COCCNCCOc1ccc(C(C)(C)c2ccccc2)cc1,3,?,32µM*,11µM*,?,6
COc1ccc(OCC#CCN2CCNCC2)cc1,-11,32µM*,6.3µM*,8.9µM*,?,1
Cc1cccc(NC(=S)NC2CC3CCC(C2)N3Cc2ccco2)c1 (stereo not drawn),3,12%[57.1 µM],-9%,?,5%,0
CCC(COC(=O)c1cc(OC)c(OC)c(OC)c1)(c1ccccc1)N(C)C (stereo not drawn),-19,-38%,50µM*!,-45%[2.33 µM],-7%,-3
CCC(C)n1c(O)c(C=NC(C)c2ccccc2)c(=O)[nH]c1=S (stereo not drawn),-1,-22%,?,nt,9%,-5
Fc1ccccc1CNCCc1ccc2c(c1)OCO2,nt,-34%,71µM*,40µM*,-33%,-2
CN1CCC2(CC1)N=C(c1ccc(F)cc1)C(=S)N2,4,-1%,32µM*,25µM*,?,-22
O=C(O)CCn1cc(C=C2C(=O)NC(=S)NC2=O)c(-c2ccccc2)n1,3,79µM*,13µM*,nt,-17%,3
CC[C@@]1(O)C(=O)OCc2c1cc1n(c2=O)Cc2cc3c(NC(=O)CN)cccc3nc2-1,-1,?,-22%,?,41%,-1
